Article PMC4552634, “A New Set of Chemical Starting Points with Plasmodium falciparum Transmission-Blocking Potential for Antimalarial Drug Discovery” (PLoS ONE, 2015)
Among all 13,000 compounds or so, about 3,200 (25%) showed an effect of 50% or more. The list shows a part of the results.

tested on: P. falciparum stage V gametocytes; parameters: BacTiter-Glo ATP luminescence viability of purified stage V gametocytes in 384-well plates, per cent inhibition versus DMSO; conditions: 48 h, 5 µM; inhibitor

Row | SMILES | % Inhibition [%]
1 | CNCc1cccc2[nH]c(-c3csc(Cc4cc(Cl)ccc4OCC(C)C)n3)nc12 [TCMDC-132172] | 92.59
2 | CC[C@H]1CN(Cc2cccc(O)c2)CC[C@H]1CCCc1ccnc2ccc(O)cc12 [TCMDC-140337] | 3.253
3 | O=C(Nc1cccc(C(F)(F)F)c1)c1cccc2[nH]c(C(F)(F)F)nc12 [TCMDC-141579] | 65
4 | CN(C)CCNCc1cccc(-c2ccc3c(Nc4ccc(Oc5ccccn5)cc4)ccnc3c2)c1 [TCMDC-138493] | 98.43
5 | CC1CCN(CCCNc2ccc(C(=O)Nc3ccc(C(F)(F)F)cc3)cc2[N+](=O)[O-])CC1 [TCMDC-125683] | 88.85
6 | CC(C)(C)c1ccc(NC(=O)N[C@@H]2CCN(c3ccnc4ccccc34)C2)cc1 [TCMDC-141573] | 101
7 | Cc1ccc(CNC(=O)[C@H](CCCN)Nc2nc(Nc3ccccc3)ncc2C)cc1 [TCMDC-134947] | 27.45
8 | COCCCNC(=O)C1CCN(C(c2ccc(Cl)cc2)c2ccc(Cl)cc2)CC1 [TCMDC-135521] | -10.75
9 | Cc1ccc(Nc2nc(C)cc(N3CCN(CCc4ccccc4)CC3)n2)cc1 [TCMDC-134023] | -10.5
10 | C=C(C)C1CC=C(CN2CCC(N3CCc4cc(NC(=O)c5cc(C)on5)ccc43)C2)CC1 (stereo not drawn) [TCMDC-135089] | 10.83
11 | N#CC(c1ccc(F)cc1)c1ccc2c(C(F)(F)F)cc(C(F)(F)F)nc2n1 (stereo not drawn) [TCMDC-123761] | -46.13
12 | CN1CCN(CC(=O)Nc2cccc(-c3ccc(-c4nc5cc(F)ccc5[nH]4)s3)c2)CC1 [TCMDC-136986] | 9.75
13 | Cc1[nH]cnc1-c1cccc(NC(=O)c2cc3ccccc3s2)c1 [TCMDC-140418] | -4.001
14 | CCCNCCc1ccc(NS(=O)(=O)c2cccc(-c3ccc(Cl)cc3)c2)cc1 [TCMDC-141448] | 32.49
15 | CCN(CCCN1CCCCC1)c1cc(C)nc(Nc2ccc(C)cc2Cl)n1 [TCMDC-132442] | 11.92
16 | COc1ccc(F)cc1-c1ccccc1CNC(=O)c1cnn(-c2ccc([N+](=O)[O-])cc2)c1C(F)(F)F [TCMDC-136460] | -26.92
17 | CC(Cc1ccc(C(=O)OCCOC(=O)c2ccc(CC(C)NCC(O)c3cccc(C(F)(F)F)c3)cc2)cc1)NCC(O)c1cccc(C(F)(F)F)c1 (stereo not drawn) [TCMDC-131544] | 75.47
18 | COc1cccc(C(=O)C2CC2CN2CC=C(c3c[nH]c4ccc(OC)nc34)CC2)c1 (centres unmarked) [TCMDC-136875] | 11.19
19 | Cc1nc2nc(N)nc(N)c2c(C)c1Cc1cccc(C#N)c1 [TCMDC-137646] | -13.13
20 | CCCSc1nc2c(c(=O)n1CCc1ccccc1)C1(CCCC1)Cc1ccccc1-2 [TCMDC-123890] | -17.67
21 | Cc1cc(N[C@@H](CC(C)C)C(=O)Nc2ccccc2)nc(Nc2ccccc2)n1 [TCMDC-134743] | -20.12
22 | COc1ccc(/C=C/C(=O)NCCCCCN2CCC(c3c[nH]c4ccccc34)CC2)cc1O [TCMDC-139754] | -52.52
23 | Cc1nc2ccc3ccc(CNc4ccc(C(=O)N[C@@H](CCC(=O)O)C(=O)O)cc4)cc3c2c(=O)[nH]1 [TCMDC-137629] | 7.462
24 | CN(CC(=O)N1CCN(S(=O)(=O)c2cccc(Cl)c2)CC1CN1CCCC1)c1ccc(Cl)c(Cl)c1 (stereo not drawn) [TCMDC-136893] | 71.55
25 | O=C(/C=C/c1ccc(Cl)c(Cl)c1)NCCCCCN1CCCC(CNS(=O)(=O)c2ccc(F)cc2)C1 (centres unmarked) [TCMDC-139596] | 59.41

Row | SMILES | % Inhibition [%]
26 | COc1cc2c(Nc3ccc(NC(=O)c4ccccc4)cc3)ncnc2cc1OCCCN1CCOCC1 [TCMDC-125873] | -52.63
27 | NC(N)=NN=C1C=Cc2cccc3cccc1c23 [TCMDC-137662] | -87.82
28 | CC(C)(C)CNCC(C)(C)c1nc(-c2ccc(Cl)c(O)c2)c(-c2ccncc2)[nH]1 [TCMDC-140549] | -40.13
29 | CCN(CC)CCN(Cc1ccc(-c2ccc(C(F)(F)F)cc2)cc1)C(=O)Cn1c(CCc2ccc(F)c(F)c2F)nc(=O)c2cccnc21 [TCMDC-141002] | 20.31
30 | O=C(Nc1ccc(Br)cc1)c1cc(Br)ccc1NS(=O)(=O)c1cc(C(F)(F)F)cc(C(F)(F)F)c1 [TCMDC-139753] | -9.383
31 | O=C(/C=C/c1ccc(Cl)c(Cl)c1)NC1CCC(CN2CCC(c3nc4ccc(O)cc4[nH]3)CC2)CC1 (stereo not drawn) [TCMDC-140227] | 3.463
32 | FC(F)(F)COc1ccc(CCNCCCCNCCc2ccc(OCC(F)(F)F)c3ccccc23)c2ccccc12 [TCMDC-137282] | 101.8
33 | CCN1CCC(N(CCCCCCCCc2ccc(C(F)(F)F)cc2)C(=O)Cn2c(CCc3cccc(F)c3F)cc(=O)c3ccccc32)CC1 [TCMDC-141376] | 107.2
34 | CCc1ccc(-n2c(NC(=O)c3ccccc3)nc3ccc(S(=O)(=O)NC(C)C(C)C)cc32)cc1 (stereo not drawn) [TCMDC-136236] | 39.19
35 | O=[N+]([O-])c1cccc(CNCC2CCN(CCc3ccccc3)CC2)c1 [TCMDC-141210] | 2.081
36 | COCCNC(=O)C(CNC(=O)c1ccc2c(c1)OCO2)NC(=O)c1ccc(-c2ccccc2)cc1 (centres unmarked) [TCMDC-140308] | -7.15
37 | COc1cc(NCC(CN)Cc2ccc3c(c2)OCO3)nc2ccccc12.Cl (centres unmarked) [TCMDC-140387] | 69.08
38 | CC(C)CNCc1ccc(-c2ccc(CN(CCCN3CCN(C)CC3)C(=O)CCC3CCCC3)cc2)cc1 [TCMDC-140559] | 105.9
39 | COc1ccc2nccc(NCC3(O)CCC(NCc4cc5c(cn4)OCCO5)CC3)c2n1 (stereo not drawn) [TCMDC-134312] | -33.45
40 | CCN(CC)CCOC(=O)c1ccc(NC(=O)c2cc(-c3ccc(C)cc3)nc3ccccc23)cc1 [TCMDC-124019] | 1.245
41 | CCCCCSc1cc(O)c(C(CNC)C(C)C)cc1OC (centres unmarked) [TCMDC-125495] | -82.86
42 | COc1ccc(CNCc2ccc(-c3ccc(-c4nc5cccc(C)c5[nH]4)cc3)cc2)cc1.O=C(O)C(F)(F)F [TCMDC-132720] | -4.275
43 | O=C(Nc1ccc(N2CCNCC2)cc1)c1ccn2ncc(-c3cccc(Cl)c3)c2n1 [TCMDC-132663] | 113.1
44 | Oc1cc(Nc2ccnc3cc(I)ccc23)c(F)cc1Cl [TCMDC-138386] | -3.325
45 | CCCCOc1cc(CNCCCCCCNCc2cc(OCCCC)cc3ccccc23)c2ccccc2c1 [TCMDC-137824] | 36.59
46 | CCCCCCOc1ccc(C(=O)NCCCC2CCN(CCCCCNC(=O)C=Cc3ccc(Cl)c(Cl)c3)CC2)cc1 [TCMDC-139575] | 7.423
47 | COc1ccc(C(=O)NCc2ccccc2-c2ccc(C(C)(C)C)cc2)cc1O [TCMDC-136716] | -20.55
48 | Fc1ccc2[nH]c(-c3cccc(-c4ccc(CNCC5CCCO5)cc4)c3)nc2c1.O=C(O)C(F)(F)F (centres unmarked) [TCMDC-133105] | -0.6383
49 | NC(=NCCCCCCCCN=C(N)Nc1ccc(Cl)cc1)Nc1ccc(Cl)cc1 [TCMDC-131828] | 83.63
50 | OC(COCc1ccc(-c2ccccc2)cc1)CN1CCCCC1 (centres unmarked) [TCMDC-132069] | -30.91
